Assay results reported in PubChem BioAssay (NCI).
The panel holds about 79,000 compounds, 15% with a hit somewhere; the sample as a whole holds those more often. Cut-off read from the data, not from the text of the source: active = growth inhibition above about 70%; inactive = the rest.

Columns and labels:
[1] = NCI Yeast Anticancer Drug Screen. Data for the rad50 strain (AID 155);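 note: 0% = growth of vehicle-only cultures of the same strain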; details: S. cerevisiae rad50 strain growth inhibition; at 50.0 µM; active compounds read high
Method in brief: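 Growth of the mutant yeast was measured after compound exposure and referenced to vehicle-treated cultures.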

[2] = NCI Yeast Anticancer Drug Screen. Data for the mec2-1 strain (AID 157); details: S. cerevisiae mec2-1 strain, at 50.0 µM, active compounds read high
Method in brief: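 Cells of the genetically defined mec2-1 yeast strain are incubated with test compound. Inhibition of growth is calculated against vehicle-treated controls.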

[3] = NCI Yeast Anticancer Drug Screen. Data for the sgs1 mgt1 strain (AID 161);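 note: 0% = growth of cultures given vehicle only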; details: S. cerevisiae sgs1 mgt1 strain, at 50.0 µM, active compounds read high
Method in brief: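 Mutant yeast exposed to compound; growth scored against vehicle-only wells.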

[4] = NCI Yeast Anticancer Drug Screen. Data for the cln2 rad14 strain (AID 165);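 note: 0% = growth equal to vehicle treated cultures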; details: S. cerevisiae cln2 rad14 strain, at 50.0 µM, active compounds read high
Method in brief: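 The screen exposed genetically defined yeast (cln2 rad14) to test compounds and scored growth inhibition relative to vehicle-treated controls.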

[5] = NCI Yeast Anticancer Drug Screen. Data for the bub3 strain (AID 167); details: S. cerevisiae bub3 mutant strain, at 50.0 µM, active compounds read high
Method in brief: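 Whole-cell yeast assay. The mutant strain was incubated with compounds, and growth inhibition was determined by comparison with vehicle-treated cells.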

[6] = NCI Yeast Anticancer Drug Screen. Data for the mlh1 rad18 strain (AID 175); details: S. cerevisiae mlh1 rad18 strain growth inhibition; at 50.0 µM; active compounds read high
Method in brief: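 Compound-treated yeast growth, normalised to vehicle controls. Strain bears defined DNA repair mutations.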

Measured: growth inhibition

O=CN/C=C\c1cc(O)ccc1O
inactive: [1] 3.1% | [2] 4.45% | [3] -2.6% | [4] 21.4% | [5] 16.9% | [6] 13.1%

C/C(CC(=O)NCCc1ccccc1)=N\NS(=O)(=O)c1ccc(C)cc1
inactive: [1] 37.1% | [2] -6.6% | [3] 10.2% | [4] 28.3% | [5] -4.2% | [6] 8%

Cc1ccc(C(C)(O)C2CC2)cc1 (configuration not stated)
inactive: [1] -11.4% | [2] -33.8% | [3] -18.4% | [4] 18.6% | [5] -35.8% | [6] 18.1%

O=C1CCC(N2C(=O)c3ccccc3C2=O)C(=O)O1 (configuration not stated)
inactive: [1] -21.9% | [2] -5.45% | [3] -0.95% | [4] -38% | [5] 8.5% | [6] -12.9%

CC(C)(C)c1ccc(OS(=O)(=O)c2ccc(Cl)c(Cl)c2)cc1
inactive: [1] 0.4% | [2] 17.4% | [3] 0.35% | [4] 31.6% | [5] 6.8% | [6] -4.85%

CCOC(=O)Nc1cccc(F)c1
inactive: [1] -10.9% | [2] 14.7% | [3] 22.9% | [4] -44.6% | [5] -21.1% | [6] -0.5%

CCCCCCCCCCCCCCCCCC(=O)N1C(=O)c2ccccc2C1=O
inactive: [1] 22.6% | [2] 2.35% | [3] 6.75% | [4] -8.85% | [5] -2.65% | [6] 29.9%

O=C(CCN(CCC(=O)c1ccccc1)CCC(=O)c1ccccc1)c1ccccc1
inactive: [1] 22.2% | [2] 11.8% | [3] -5.05% | [4] -31.3% | [5] 0.9% | [6] 26.9%

Clc1ccc(-c2nnc(-c3ccc(Cl)c(Cl)c3)o2)cc1Cl
inactive: [1] 0.25% | [2] 9.95% | [3] 17.8% | [4] -30.5% | [5] -10.9% | [6] 22.9%

O=C(O)c1cc(-c2ccccc2O)nc2ccccc12
inactive: [1] -19.5% | [2] -7.1% | [3] -5.2% | [4] 16.3% | [5] -1.35% | [6] -1.5%

C=C(COC(=O)C(C)C)[C@H]1Oc2ccc(C(C)=O)cc2[C@@H]1OC(=O)C(C)C
inactive: [1] -11.5% | [2] -3.9% | [3] -15.9% | [4] -9.55% | [5] 0.45% | [6] -23.1%

O=CNc1ccc(S(=O)(=O)c2ccc(NC=O)cc2)cc1
inactive: [1] 4.05% | [2] -35.7% | [3] 4.75% | [4] 26.6% | [5] 9.9% | [6] -18.1%

CCC1C(=O)OCc2c1cc1n(c2=O)CCC12OCCO2 (configuration not stated)
inactive: [1] 0.1% | [2] -15.1% | [3] -36.8% | [4] -17.6% | [5] -23.8% | [6] -15.6%

CN(C)c1ccc(/C=N\N=C\c2ccco2)cc1
inactive: [1] 7.65% | [2] -3.2% | [3] 22.6% | [4] -40.2% | [5] -7.55% | [6] 10.1%

Nc1ccc(S(=O)(=O)N/N=C/c2ccccc2)cc1
inactive: [1] 10.2% | [2] -0.4% | [3] 12.1% | [4] 34.4% | [5] -34% | [6] 29.8%

O=C(O)C(Cc1cccs1)(Cc1cccs1)C(=O)O
inactive: [1] -9% | [2] -4.6% | [3] -2.9% | [4] -18.7% | [5] -9.75% | [6] -2.2%

CCCCCCCCCCCCCCCC(=O)Nc1ccc(C(=O)C[n+]2ccc3c(NC(=O)CCC(=O)OC)cccc3c2)cc1
inactive: [1] 3.4% | [2] -12.2% | [3] 3% | [4] -0.95% | [5] 8.55% | [6] -10.6%

C/C([O-])=N\[N+](C)(C)Cc1ccccc1
inactive: [1] -4.65% | [2] 0.8% | [3] -11.7% | [4] -23.4% | [5] -6.6% | [6] 5.8%

O=C(Nc1nc2ccsc2s1)c1ccccc1
inactive: [1] -15.8% | [2] -3% | [3] -4% | [4] -34.9% | [5] -8% | [6] -10.8%

O=C1C2=C(c3ccccc31)C(c1ccc(F)cc1)N1C(=O)CCSC1=N2 (configuration not stated)
inactive: [1] 45.1% | [2] 19.1% | [3] 63% | [4] 40.1% | [5] 48.6% | [6] 56.1%

N#Cc1c(N2CCCC2)ncn(Cc2ccccc2)c1=S
inactive: [1] -10.9% | [2] -15.1% | [3] -8.4% | [4] -25.1% | [5] -5.1% | [6] -0.2%

CCNC(=O)NCC
inactive: [1] -16.4% | [2] -19.4% | [3] -32.7% | [4] -29.2% | [5] -2% | [6] -3.4%

COc1cc(C2C3=C(COC3=O)Oc3cc4c(cc32)OCO4)ccc1OC(C)=O (configuration not stated)
inactive: [1] 20.7% | [2] 5.55% | [3] -13.8% | [4] 21.1% | [5] -4.35% | [6] -5.2%

Cc1c2c([nH]c(=O)c1C)C=CC(Br)C2Br (configuration not stated)
inactive: [1] -0.7% | [2] 0.55% | [3] 1.5% | [4] 3.2% | [5] 0.2% | [6] 6.95%

O=c1c(O)c(-c2ccc(O)cc2O)oc2cc(O)cc(O)c12
inactive: [1] -8.35% | [2] -29.2% | [3] -3.55% | [4] 3.5% | [5] -19.4% | [6] -26.8%

CC(=O)Nc1ccc(N)cc1-c1ccc(N)cc1
inactive: [1] -2.75% | [2] -16.9% | [3] 1.5% | [4] 29.1% | [5] 5.25% | [6] -18%

COC1CCC(/C(C#N)=C/C2CCC(N(C)C)CC2)CC1 (configuration not stated)
inactive: [1] 12.9% | [2] 16.2% | [3] 20.9% | [4] 10.6% | [5] 9.85% | [6] 18.6%

BrCCCCCOc1ccc(-c2c3ccccc3c(-c3ccc(OCCCCCBr)cc3)c3ccccc23)cc1
inactive: [1] 11.4% | [2] 18.1% | [3] 12.8% | [4] 0.05% | [5] -12.9% | [6] 12.8%

O=C1C(=O)c2ccccc2C(O)=C1c1ccccc1
inactive: [1] 28.6% | [2] 22.8% | [3] 47.2% | [4] 7.75% | [5] 5.6% | [6] 51%

C=C(C)CS(=O)(=O)Cc1ccccc1
inactive: [1] 14.6% | [2] -10.1% | [3] -1.8% | [4] -40.9% | [5] -4.55% | [6] 7.6%

O=C(NNC(=O)c1ccc2ccccc2c1)c1ccc(Cl)c(Cl)c1
inactive: [1] -13.3% | [2] -23.3% | [3] -2.65% | [4] 17.1% | [5] -5.25% | [6] -14.1%

O=C1CC(c2ccccc2)S(=O)c2ccccc2N1 (configuration not stated)
inactive: [1] -7.5% | [2] 5.25% | [3] -9.9% | [4] 26.8% | [5] 11.6% | [6] -1.25%

CC(=O)N1CC=CCC1
inactive: [1] -16.6% | [2] 5.85% | [3] -17.9% | [4] -7.5% | [5] -1.55% | [6] -2.85%

CCCCCCCCCCCCCCCC(=O)OCC(=O)O
inactive: [1] 14.7% | [2] -16.4% | [3] 23.2% | [4] 10.3% | [5] 15.2% | [6] 1.3%

CN=CN(C)c1c2ccccc2nc2ccccc12
inactive: [1] 5.6% | [2] -11.3% | [3] -5.05% | [4] 10.7% | [5] 9.75% | [6] -1.25%

CC(C)(O)/C=C\P(C)(=O)c1ccccc1 (configuration not stated)
inactive: [1] -30.9% | [2] -21.9% | [3] -4.7% | [4] 9.85% | [5] -32.5% | [6] -31.4%

Nc1c2cc3ccc2nc2ccc(cc12)OCCOCCOCCOCCOCCOCCO3
inactive: [1] -3.05% | [2] -16.1% | [3] -9.55% | [4] -12% | [5] -0.35% | [6] -21.2%

CC(C)NC(=O)Nc1ccccc1Cl
inactive: [1] -4.45% | [2] -8.9% | [3] 6.9% | [4] -28.8% | [5] -11.8% | [6] -0.7%

O=C(O)CC/C(=N\Nc1ccc([N+](=O)[O-])cc1[N+](=O)[O-])c1ccccc1
inactive: [1] 0.7% | [2] 26.4% | [3] 44.3% | [4] -18.4% | [5] 16.2% | [6] 30.3%

O=C(Nc1cc([N+](=O)[O-])ccc1F)Oc1ccc(OCc2ccccc2)cc1
inactive: [1] 11.9% | [2] -1.5% | [3] 9.9% | [4] -47.2% | [5] -2.55% | [6] 18.2%

OCC(O)C(O)Cc1cnc(C(O)C(O)C(O)CO)cn1 (configuration not stated)
inactive: [1] 6.65% | [2] 5.65% | [3] -6.95% | [4] -20.2% | [5] -9.45% | [6] 6.4%

CCCCNC(C)(C)CSS(=O)(=O)O
inactive: [1] -12.9% | [2] -23.3% | [3] -22.2% | [4] -59.8% | [5] 4.1% | [6] -14.6%
